# Laboratory results from PubChem BioAssay (NCATS).
# Results filed as inconclusive are left out. Where a call stands in place of a potency, no number is given. Values without a mark were called inactive. Activity calls are given as the source filed them. Calls follow the shape of the dose curve; as a rule, active = well fitted curve in the direction sought with a large enough effect; inconclusive = small, poorly fitted or top-dose-only effect, or another doubt; inactive = no such curve, though single readings can be large; an effect the other way counts as inactive or inconclusive.
# Experiments:
# [1] = biological target: Cellular tumor antigen p53 (Homo sapiens) (UniProt P04637); assay: Primary qHTS for small molecule compounds that upregulate eGFP-tagged delta133p53alpha (in N-terminal) cells. (AID 2060322); conditions: NCI-H358 eGFP-delta133p53alpha fluorescence, 24 h; activation: active compounds read high; also: nearly all actives have a fitted effect of over 75% in size; also: potency is read from the fitted curve at half-maximal effect;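 as to activation: cells pre-induced with doxycycline then dosed without doxycycline; series mostly up to about 56 µM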
# Summary of the method: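 NCI-H358 cells pre-induced 24 h with 10 ng/ml doxycycline for eGFP-delta133p53alpha, plated dox-free and exposed 24 h at 37C to titrated compounds. Fixed, Hoechst-stained; gated GFP peak intensity by laser scanning cytometry, normalized to DMSO (0%) and 57.5 uM 5-azacytidine (100%).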
# [2] = biological target: Aldehyde dehydrogenase, mitochondrial (Homo sapiens) (UniProt P05091); assay: qHTS for Inhibitors of the Aldehyde Dehydrogenase Family (ALDH2) Primary screen (AID 2061308); also: nearly all actives have a fitted effect of over 55% in size
# [3] = biological target: Retinaldehyde dehydrogenase 3 (Homo sapiens) (UniProt P47895); assay: qHTS for Inhibitors of the Aldehyde Dehydrogenase Family (ALDH1A3) Primary screen (AID 2061315)
# Cellular tumor antigen p53 (Homo sapiens), sequence (P04637 whole entry, looked up): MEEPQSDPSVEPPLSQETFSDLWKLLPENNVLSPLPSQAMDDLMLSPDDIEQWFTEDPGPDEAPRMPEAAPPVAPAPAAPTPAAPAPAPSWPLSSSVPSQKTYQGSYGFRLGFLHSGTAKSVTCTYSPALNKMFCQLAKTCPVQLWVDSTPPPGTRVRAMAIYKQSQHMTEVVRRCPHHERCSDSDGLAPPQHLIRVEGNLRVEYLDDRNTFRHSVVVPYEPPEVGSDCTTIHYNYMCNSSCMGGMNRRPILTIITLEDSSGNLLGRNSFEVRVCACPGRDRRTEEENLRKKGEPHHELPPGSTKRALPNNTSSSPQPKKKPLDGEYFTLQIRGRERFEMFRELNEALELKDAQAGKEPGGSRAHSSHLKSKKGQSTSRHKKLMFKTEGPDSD
SMILES,activation [1] [%],Potency [2],Potency [3],Potency [1]
Cc1cc(C(C)Nc2ccccc2C(=O)O)c2nc(N3CCOCC3)cc(=O)n2c1 (configuration not stated),14.3,inactive,inactive,–
C=C1CCC(OC(C)=O)C2(C)CC3OC(=O)C(C)=C3CC12 (configuration not stated),-0.763,inactive,inactive,–
COc1ccc([C@H]2OC[C@H]3O[C@@H](O[C@H]4[C@@H]2NC[C@@H]4O)[C@H](O)[C@H]3O)cc1,–,inactive,inactive,5.24 µM (active)
O=C1CC[C@H](C(=O)N2CCCCC2)N1,-6.33,inactive,inactive,–
